Where “and” joins values, the source holds several entries; their conditions need not be identical. Equal values may be shown once. Results filed as inconclusive are left out. Calls of active or inactive are those of the source. Unless noted, the call rests on the fitted dose curve.

Experiment [1] can be described thus: Nuclear factor erythroid 2-related factor 2/antioxidant responsive element (Nrf2/ARE) small molecule agonists: qHTS cell viability counter screen in human keratinocytes (AID 1919968; active means well fitted curve in the direction sought with a large enough effect in the repeat runs; an effect the other way counts as inactive or inconclusive; further: nearly all actives have a fitted effect of over 55% in size; further: potency means the concentration at half of the fitted maximal effect). The method in brief:
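In human HaCaT keratinocytes stably expressing an ARE-driven luciferase, compound exposure lasted 23 h at 37 C under 5% CO2. Viable cells are quantified with a protease-based fluorogenic reagent (CellTiter-Fluor) read 1 h after addition.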
(In general: qHTS replaces the single test concentration by a dilution series.)

Experiment [2] in a line: Nuclear factor erythroid 2-related factor 2/antioxidant responsive element (Nrf2/ARE) small molecule agonists: luciferase reporter gene qHTS assay in human keratinocytes (AID 1919969). Further: nearly all actives have a fitted effect of over 35% in size. Further: potency means the concentration at half of the fitted maximal effect.
Experiment [3] concerns the target Gonadotropin-releasing hormone receptor (Homo sapiens) (UniProt P30968). Nature of the experiment: Human gonadotropin-releasing hormone receptor (GnRHR) small molecule agonists, calcium flux assay in GnRHR-HEK293 cells (AID 1920063). Further: nearly all actives have a fitted effect of over 35% in size. The procedure, abridged:
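Intracellular calcium rise is the read-out: engineered human GnRHR HEK293 cells, dye-loaded, are exposed to DMSO-dissolved compounds and fluorescence at Ex/Em 480/540 is tracked for 3 min.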
(In general: Calcium assays in cells follow changes in intracellular calcium, usually with a dye or a luminescent sensor.)

Experiment [4] deals with KiSS-1 receptor (Homo sapiens) (UniProt Q969F8). Nature of the experiment: Human kisspeptin (KISS1R) small molecule agonists, calcium flux assay in KISS1R-HEK293 cells (AID 1920064; active means well fitted curve in the direction sought with a large enough effect in the repeat runs; an effect the other way counts as inactive or inconclusive). The procedure, abridged:
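Concentration-response testing used 15 concentrations in triplicate on human KISS1R-expressing HEK293 cells. Calcium-dependent fluorescence (Ex/Em 480/540) was followed kinetically for 3 min after compound transfer.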

Experiment [5] in a line: G protein-coupled receptor (GPCR) small molecule agonists, calcium flux assay: HEK293 wild type cell line counter screen (AID 1920065). The method in brief:
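Fluorescence intensity signals activation. After overnight (18 h) culture and a 1 h calcium dye load at 37 C, compounds are added by pin tool and the plate read at 480/540 nm for 3 min in 1 s steps.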

Experiment [6] is described as follows: p53 small molecule agonists, cell-based qHTS assay with human liver microsomes: qHTS cell viability counter screen (AID 1963579). Further: nearly all actives have a fitted effect of over 45% in size. The method in brief:
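p53RE-bla cells (4,000/well) were pre-incubated 5 h at 37 C, then given compounds in DMSO plus human liver microsomes (0.5 mg/mL final) and NADPH (0.5 mg/mL final) for 16 h at 37 C. Viability was read by CellTiter-Glo luminescence.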

Experiment [7] in a line: p53 small molecule agonists, cell-based qHTS assay with rat liver microsomes: qHTS cell viability counter screen (AID 1963580). Further: nearly all actives have a fitted effect of over 45% in size. The method in brief:
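Cytotoxicity counter screen: intracellular ATP read by CellTiter-Glo luminescence in the p53 reporter wells. HCT-116 p53RE-bla cells were treated for 16 h at 37 C alongside rat liver microsomes and NADPH, each 0.5 mg/mL final.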

The nature of experiment [8]: p53 small molecule agonists, cell-based qHTS assay: qHTS cell viability counter screen (AID 1963581). Further: nearly all actives have a fitted effect of over 45% in size. The method in brief: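 Luminescence from CellTiter-Glo, reflecting ATP content, serves as the cytotoxicity measure; it is taken after the 2 h reporter substrate step in HCT-116 p53RE-bla cells dosed for 16 h at 37 C.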
Experiment [9] has as its target 5-hydroxytryptamine receptor 2A (Homo sapiens) (UniProt P28223). Description: 5-hydroxytryptamine receptor 2A (HTR2A) small molecule antagonists, cell-based qHTS assay (AID 1963586). Further: nearly all actives have a fitted effect of over 45% in size. The method in brief: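 CHO cells stably expressing human HTR2A were plated for 18 h at 37 C, then loaded with calcium dye for 1 h. Compounds were preincubated 5 min at room temperature before DOI (4 nM solution) was added. Kinetic fluorescence was read for 3 min.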

Experiment [10] has the same target. Description: 5-hydroxytryptamine receptor 2A (HTR2A) small molecule agonists, cell-based qHTS assay (AID 1963587). Further: nearly all actives have a fitted effect of over 30% in size. The procedure, abridged: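 Kinetic calcium-flux fluorescence (2 min, 1 sec intervals) after compound addition in agonist mode. HTR2A-CHO cells were cultured 18 h, then dye-loaded 1 h at 37 C.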
The target of experiment [11] is Muscarinic acetylcholine receptor M1 (Homo sapiens) (UniProt P11229). Nature of the experiment: Cholinergic receptor muscarinic 1 (CHRM1) small molecule antagonists, cell-based qHTS assay (AID 1963588). Further: nearly all actives have a fitted effect of over 40% in size. The procedure, abridged:
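Compounds were tested at 15 concentrations in three independent runs. Dye-loaded CHRM1-CHO cells were exposed 5 min at room temperature before stimulation by acetylcholine added at 50nM. Intracellular calcium was read kinetically on FDSS for 3 min.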

Experiment [12] shares this target. Description: Cholinergic receptor muscarinic 1 (CHRM1) small molecule agonists, cell-based qHTS assay (AID 1963589). Further: nearly all actives have a fitted effect of over 35% in size. The procedure, abridged: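 Fluorescent calcium dye reports M1 activation in stably transfected CHO cells. Compounds, 15 concentrations, added after 1 h dye loading at 37 C; kinetic reading at 1 sec intervals.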
The target of experiment [13] is Beta-2 adrenergic receptor (Homo sapiens) (UniProt P07550). Nature of the experiment: Adrenergic beta2 receptor (ADRB2) small molecule antagonists, cell-based qHTS assay (AID 1963592). Further: series mostly up to about 92 µM; nearly all actives have a fitted effect of over 50% in size. The method in brief: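 Assay format: CHO-ADRB2 cells, 18-20hr seeding at 37C/5% CO2, then compound plus 1nM isoproterenol agonist mix for 0.5hr RT. Homogeneous time-resolved fluorescence cAMP detection after 1hr, expressed as 665/615 nm ratio.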
Sequence of Beta-2 adrenergic receptor (Homo sapiens) (P07550 whole entry, looked up): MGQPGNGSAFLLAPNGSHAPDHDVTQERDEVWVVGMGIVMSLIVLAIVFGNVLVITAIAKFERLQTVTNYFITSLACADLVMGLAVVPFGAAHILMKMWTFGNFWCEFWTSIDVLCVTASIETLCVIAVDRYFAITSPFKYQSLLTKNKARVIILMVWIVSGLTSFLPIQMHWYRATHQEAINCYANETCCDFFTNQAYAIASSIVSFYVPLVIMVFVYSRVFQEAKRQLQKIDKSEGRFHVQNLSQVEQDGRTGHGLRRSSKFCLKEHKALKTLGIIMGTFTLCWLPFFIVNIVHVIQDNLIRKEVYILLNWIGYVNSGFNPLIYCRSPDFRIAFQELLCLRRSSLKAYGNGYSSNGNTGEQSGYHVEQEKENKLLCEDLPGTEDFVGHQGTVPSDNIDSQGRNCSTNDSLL

Experiment [14] concerns the target D(2) dopamine receptor (Homo sapiens) (UniProt P14416). Nature of the experiment: Dopamine D2 receptor (DRD2) small molecule agonists, cell-based qHTS assay (AID 1963594). Further: nearly all actives have a fitted effect of over 35% in size. The method in brief:
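cAMP accumulation in DRD2-HEK293 cells measured by HTRF after 1 h detection; compounds added 10 min before NKH477 (200nM […]) forskolin-analogue stimulation, 30 min at room temperature, with Ro20-1724 present at 0.1 mM final.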

Experiment [15] in a line: cAMP Responsive Elements (CRE) small molecule agonists, cell-based qHTS assay (AID 1963590). The method in brief:
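Compound exposure lasted 3 h at 37 C/5% CO2 in CRE-bla HEK 293T cells grown in assay medium with 10% dialyzed FBS and 25 mM HEPES. Reporter signal came from LiveBLAzer B/G FRET substrate, 2 h, room temperature.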

Experiment [16] in a line: cAMP Responsive Elements (CRE) small molecule antagonists, cell-based qHTS assay (AID 1963591; active means well fitted inhibition curve with a large enough effect in the signal ratio in the repeat runs, not every such curve was filed as active; the % refers to the signal ratio). The method in brief:
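Stimulation used NKH477 at a final 0.25 uM for 3 h in compound-treated CRE-bla HEK293T cells, seeded 18 h beforehand. Reporter activity was measured with LiveBLAzer B/G FRET substrate after 2 h at room temperature.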

Experiment [17] deals with Beta-2 adrenergic receptor (Homo sapiens) (UniProt P07550). Nature of the experiment: Adrenergic beta2 receptor (ADRB2) small molecule agonists, cell-based qHTS assay (AID 1963593).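 Further: CHO cells stably overexpressing human ADRB2.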 The procedure, abridged:
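CHO cells stably over-expressing ADRB2 were plated overnight at 37C, then dosed with compounds plus a stimulation mix containing 100uM IBMX and 25uM Ro-20-1724 for 0.5hr at room temperature. cAMP was measured by HTRF competition, 1hr.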

In experiment [18] the target is D(2) dopamine receptor (Homo sapiens) (UniProt P14416). Nature of the experiment: Dopamine D2 receptor (DRD2) small molecule antagonists, cell-based qHTS assay (AID 1963595; active means well fitted inhibition curve with a large enough effect in the signal ratio in the repeat runs, with a control signal flat; the % refers to the signal ratio). The procedure, abridged: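 Cells were plated and grown for 24 h at 37 °C. Ro20-1724 (0.1 mM final) went in first, then compound for 10 min. NKH477 (200 nM) with quinpirole (12 nM) followed for 30 min at RT, then HTRF detection reagents for 1 h.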
Sequence of D(2) dopamine receptor (Homo sapiens) (P14416 whole entry, looked up): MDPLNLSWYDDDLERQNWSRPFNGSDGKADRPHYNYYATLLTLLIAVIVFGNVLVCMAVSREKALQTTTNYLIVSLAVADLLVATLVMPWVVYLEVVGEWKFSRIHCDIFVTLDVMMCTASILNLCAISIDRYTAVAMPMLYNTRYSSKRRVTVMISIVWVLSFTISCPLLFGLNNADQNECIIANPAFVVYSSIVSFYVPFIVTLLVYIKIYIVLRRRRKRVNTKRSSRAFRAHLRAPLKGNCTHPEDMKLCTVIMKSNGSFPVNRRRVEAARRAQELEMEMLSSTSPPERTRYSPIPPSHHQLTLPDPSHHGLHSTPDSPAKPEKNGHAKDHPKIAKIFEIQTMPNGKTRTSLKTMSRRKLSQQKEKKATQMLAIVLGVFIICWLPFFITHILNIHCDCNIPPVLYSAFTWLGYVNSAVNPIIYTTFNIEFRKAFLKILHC

Sequence of KiSS-1 receptor (Homo sapiens) (Q969F8 whole entry, looked up): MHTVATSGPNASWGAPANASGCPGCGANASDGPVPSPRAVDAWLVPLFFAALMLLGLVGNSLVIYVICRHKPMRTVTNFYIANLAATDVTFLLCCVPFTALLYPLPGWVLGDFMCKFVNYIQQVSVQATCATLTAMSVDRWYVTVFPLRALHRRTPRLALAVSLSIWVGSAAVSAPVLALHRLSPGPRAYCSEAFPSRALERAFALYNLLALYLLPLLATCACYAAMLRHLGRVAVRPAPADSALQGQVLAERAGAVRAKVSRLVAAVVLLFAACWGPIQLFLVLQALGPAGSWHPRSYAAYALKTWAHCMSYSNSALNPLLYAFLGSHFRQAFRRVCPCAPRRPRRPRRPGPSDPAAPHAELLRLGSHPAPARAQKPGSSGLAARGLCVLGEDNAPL
Sequence of Muscarinic acetylcholine receptor M1 (Homo sapiens) (P11229 whole entry, looked up): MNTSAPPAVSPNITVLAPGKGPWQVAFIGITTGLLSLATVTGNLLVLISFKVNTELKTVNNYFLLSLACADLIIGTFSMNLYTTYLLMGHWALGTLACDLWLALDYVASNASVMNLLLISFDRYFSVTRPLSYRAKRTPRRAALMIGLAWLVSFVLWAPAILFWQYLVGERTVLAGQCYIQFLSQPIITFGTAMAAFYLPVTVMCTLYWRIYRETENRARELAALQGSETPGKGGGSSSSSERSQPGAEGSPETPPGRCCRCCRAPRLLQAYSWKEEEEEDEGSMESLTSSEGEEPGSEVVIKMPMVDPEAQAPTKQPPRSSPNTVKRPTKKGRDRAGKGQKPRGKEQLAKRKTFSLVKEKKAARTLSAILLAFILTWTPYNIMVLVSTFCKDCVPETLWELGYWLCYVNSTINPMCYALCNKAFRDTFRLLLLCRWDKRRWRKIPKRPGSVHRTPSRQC
Sequence of Gonadotropin-releasing hormone receptor (Homo sapiens) (P30968 whole entry, looked up): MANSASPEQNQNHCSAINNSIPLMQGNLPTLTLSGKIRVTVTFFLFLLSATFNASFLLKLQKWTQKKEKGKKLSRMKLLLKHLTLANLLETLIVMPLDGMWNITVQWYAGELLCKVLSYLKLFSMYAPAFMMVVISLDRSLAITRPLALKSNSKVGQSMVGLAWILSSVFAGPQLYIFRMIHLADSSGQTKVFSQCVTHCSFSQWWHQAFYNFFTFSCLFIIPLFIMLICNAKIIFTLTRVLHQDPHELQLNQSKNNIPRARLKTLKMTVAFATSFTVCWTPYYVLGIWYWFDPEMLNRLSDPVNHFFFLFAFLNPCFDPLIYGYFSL
Sequence of 5-hydroxytryptamine receptor 2A (Homo sapiens) (P28223 whole entry, looked up): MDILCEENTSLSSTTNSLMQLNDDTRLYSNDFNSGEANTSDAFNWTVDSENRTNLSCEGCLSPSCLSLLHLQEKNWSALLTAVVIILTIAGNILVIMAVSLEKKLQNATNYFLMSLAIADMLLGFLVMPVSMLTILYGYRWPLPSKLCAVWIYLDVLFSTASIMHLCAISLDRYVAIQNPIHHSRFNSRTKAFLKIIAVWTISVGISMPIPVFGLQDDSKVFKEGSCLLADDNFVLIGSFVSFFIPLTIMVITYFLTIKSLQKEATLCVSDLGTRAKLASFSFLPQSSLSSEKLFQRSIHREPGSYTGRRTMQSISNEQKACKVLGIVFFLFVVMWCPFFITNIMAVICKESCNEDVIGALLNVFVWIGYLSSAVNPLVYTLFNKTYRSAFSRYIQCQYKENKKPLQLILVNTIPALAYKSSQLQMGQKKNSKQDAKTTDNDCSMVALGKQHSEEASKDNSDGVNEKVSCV

`C[C@@H]1CC(=O)NN=C1c1ccc(NN=C(C#N)C#N)cc1`: the Potency in [1] was 11.9 µM (active) and 21.1 µM (active); in experiment [2] it was 23.7 µM (active) and 26.6 µM (active). Further, the Potency result in [3], in [4], in experiment [5], in experiment [6], in experiment [7] and in experiment [8] was “inactive” each time. Besides, the Potency result in [9], in experiment [10], in [11], in experiment [12], in experiment [13] and in [14] was “inactive” each time.

As for `CC(COCC(C)OC(=O)c1ccccc1)OC(=O)c1ccccc1` (stereo not drawn), the Potency entry in experiment [1], in [2], in [3], in experiment [4], in experiment [5] and in [6] was “inactive” throughout. The Potency entry in [7], in experiment [9], in experiment [10], in experiment [11], in experiment [15] and in [16] was “inactive” in each case. In addition, the Potency entry in [13], in experiment [17], in experiment [14] and in [18] was “inactive” in each case.

`C[N+](C)(C)CCO`: the Potency result in [1], in [2], in experiment [3], in experiment [4], in experiment [5] and in experiment [6] was “inactive” throughout. For the same compound, the Potency entry in experiment [7], in [8], in experiment [15], in experiment [16], in experiment [13] and in [17] was “inactive” each time. The Potency entry in experiment [14] and in experiment [18] was “inactive” in each case.

Turning to `CN=C(NC#N)NCCSCc1nc[nH]c1C`, the Potency entry in experiment [1], in [2], in [3], in [4], in experiment [5] and in [6] was “inactive” throughout. The Potency result in experiment [7], in experiment [8], in experiment [15], in [16], in [13] and in [17] was “inactive” in each case. The Potency result in experiment [14] and in [18] was “inactive” each time.

Consider `CO[Si](CCCNCCN)(OC)OC`, for which the Potency entry in experiment [1], in [2], in [3], in experiment [4], in experiment [5] and in experiment [6] was “inactive” in each case. The Potency result in experiment [7], in experiment [9], in experiment [10], in experiment [11], in experiment [15] and in experiment [16] was “inactive” in each case. The Potency entry in experiment [13], in [17], in experiment [14] and in experiment [18] was “inactive” in each case.

In the case of `CC(=O)[C@@]1(O)CC[C@H]2[C@@H]3CCC4=CC(=O)CC[C@]4(C)[C@H]3CC[C@@]21C`, the Potency entry in experiment [1], in [2], in experiment [3], in experiment [4], in [5] and in experiment [6] was “inactive” each time. The Potency result in experiment [7], in experiment [8], in experiment [15], in [13], in experiment [17] and in experiment [14] was “inactive” throughout. In experiment [18], the Potency result is “inactive”.

As to `Nc1ccc(Cl)c(N)c1`, the Potency entry in experiment [1], in experiment [2], in experiment [3], in [4], in [5] and in experiment [6] was “inactive” in each case. For the same compound, the Potency result in [7], in experiment [9], in [11], in experiment [12], in experiment [15] and in [16] was “inactive” each time. Moreover, the Potency entry in [13], in [17], in experiment [14] and in experiment [18] was “inactive” each time.

Turning to `C#C[C@]1(O)CC[C@H]2[C@@H]3CCC4=CC(=O)CC[C@@H]4[C@H]3CC[C@@]21C`, the Potency result in experiment [1], in [2], in experiment [3], in [4], in experiment [5] and in experiment [16] was “inactive” throughout. Further, the Potency entry in [13], in [17], in experiment [14] and in [18] was “inactive” in each case.

Source of the values: PubChem BioAssay (Tox21).
